# Assay results from the supplement of paper PMC11624193, “Coupling cellular drug-target engagement to downstream pharmacology with CeTEAM” (Nature Communications, 2024).
# Several values for one entry are separate records, joined by “and”; a condition that tells them apart may be missing. Equal values may be shown once. Where a name gives a salt, the structure may show the parent alone. Unmarked numbers belong to inactive results.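 Rule for the calls: active = log2 fold change beyond 2 SD from the library mean after excluding viability outliers; inactive = within 2 SD.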
# Target: PARP1 L713F-nLuc biosensor (HCT116) (UniProt P09874)
# Sequence (P09874 whole entry L713F, looked up): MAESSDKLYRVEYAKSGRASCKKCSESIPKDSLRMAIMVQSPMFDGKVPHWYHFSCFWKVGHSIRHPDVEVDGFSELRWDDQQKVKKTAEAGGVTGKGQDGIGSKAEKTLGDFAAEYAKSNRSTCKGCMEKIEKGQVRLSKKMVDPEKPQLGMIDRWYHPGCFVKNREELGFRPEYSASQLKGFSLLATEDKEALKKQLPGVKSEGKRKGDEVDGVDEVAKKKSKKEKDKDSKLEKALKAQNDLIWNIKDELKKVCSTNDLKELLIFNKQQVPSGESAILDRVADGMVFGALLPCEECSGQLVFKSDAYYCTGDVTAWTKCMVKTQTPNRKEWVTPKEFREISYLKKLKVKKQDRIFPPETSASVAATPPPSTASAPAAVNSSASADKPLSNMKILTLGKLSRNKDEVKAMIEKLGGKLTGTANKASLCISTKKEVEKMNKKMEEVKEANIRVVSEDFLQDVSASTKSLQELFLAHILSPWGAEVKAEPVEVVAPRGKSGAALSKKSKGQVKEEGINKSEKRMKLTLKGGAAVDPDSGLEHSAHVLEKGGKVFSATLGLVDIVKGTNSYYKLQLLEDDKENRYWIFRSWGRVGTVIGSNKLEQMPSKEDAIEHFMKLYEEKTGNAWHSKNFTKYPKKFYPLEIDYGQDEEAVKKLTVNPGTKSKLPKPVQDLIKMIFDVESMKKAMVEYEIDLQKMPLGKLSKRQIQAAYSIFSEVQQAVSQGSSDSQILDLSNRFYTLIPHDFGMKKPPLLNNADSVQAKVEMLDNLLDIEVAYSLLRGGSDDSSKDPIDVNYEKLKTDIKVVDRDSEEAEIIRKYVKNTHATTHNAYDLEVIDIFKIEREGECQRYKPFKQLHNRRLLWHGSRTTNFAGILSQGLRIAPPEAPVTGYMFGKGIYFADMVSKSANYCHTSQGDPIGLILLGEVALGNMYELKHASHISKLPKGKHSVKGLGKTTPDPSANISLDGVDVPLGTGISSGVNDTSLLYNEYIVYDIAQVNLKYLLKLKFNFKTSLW
# Assay: PARP1 L713F-nLuc/akaLuc ratio relative to DMSO control (biosensor stabilization) (fold change); higher = more PARP1 biosensor stabilization (target engagement / stabilizer), active = hit call of the paper
# Conditions: stock concentration (mM; final µM = stock mM x 1): 10; 24 h
row,Compound,PARP1 L713F-nLuc/akaLuc ratio
1,O=C(Nc1ccc(Cl)cc1)c1cc2ccccc2cc1O [Naphthol AS-E],1.09
2,CCCCCOC(=O)Nc1nc(=O)n([C@@H]2O[C@H](C)[C@@H](O)[C@H]2O)cc1F [Capecitabine],0.759
3,COc1ccc2[nH]cc(/C=C3\C(=O)Nc4ccc(NC(=O)CCN5CCCCC5)cc43)c2c1,0.931
4,C[C@@H]1COCCN1c1cc(C2([S@](C)(=N)=O)CC2)nc(-c2cc[nH]c3nccc2-3)n1,1.79
5,CCCCCCCCCCCCCC(=S)NCCCC[C@H](NC(=O)OCc1ccccc1)C(=O)Nc1ccccc1 [Thiomyristoyl],1.08
6,O=C(c1ccc(C(=O)N2CCC(N3CCCC3)CC2)c(Nc2ccccc2)c1)N1CCC(N2CCCC2)CC1,0.936
7,Cc1nc2cccc(N)c2c(=O)n1C1CCC(=O)NC1=O (stereo unspecified) [Avadomide(CC-122)],0.983
8,N=C(N)c1ccc(-c2ccc(-c3ccc(C(=N)N)cc3)o2)cc1 [Furamidine (dihydrochloride)],0.717
9,COc1cc(OC)c(/C=C/S(=O)(=O)Cc2ccc(OC)c(NCC(=O)O)c2)c(OC)c1,0.583
10,CCS(=O)(=O)N1CCN(c2ccc(Nc3ncc(C(N)=O)c(NC4CC4)n3)cc2)CC1 [Cerdulatinib],1.82
11,Nc1nc(OCc2ccc(CNC(=O)C(F)(F)F)cc2)c2[nH]cnc2n1 [PIN1 inhibitor API-1],1.38
12,COc1cc(/C=C/C(=O)CC(=O)/C=C/c2ccc(O)c(OC)c2)ccc1O [Curcumin],1.12
13,CC(=O)N1CCC(Nc2cc(C(=O)NC[C@H](O)CN3CCc4ccccc4C3)ncn2)CC1,0.707
14,Cc1nc(=O)c2cc(CN(C)c3ccc(C(=O)N[C@@H](CCC(=O)O)C(=O)O)s3)ccc2[nH]1 [Raltitrexed],1.07
15,COc1cc(Nc2ncc3c(n2)-c2ccc(Cl)cc2C(c2c(F)cccc2OC)=NC3)ccc1C(=O)O [Alisertib],0.939
16,O=C(O)CNC(=O)c1c(O)c2ccccc2n(OCC2CC2)c1=O [Desidustat],0.943
17,CCn1c(-c2nonc2N)nc2c(C#CC(C)(C)O)ncc(OC[C@H]3CCCNC3)c21,1.03 and 0.895
18,C[C@H](Nc1cc(-c2cnn(C)c2)cc(Nc2cnccn2)n1)c1ccc(F)cc1 [Ilginatinib],0.485
19,Nc1nc(OCc2cc(Br)cs2)c2ncn(CCCCCCCCO[C@@H]3O[C@H](CO)[C@@H](O)[C@H](O)[C@H]3O)c2n1 [O6BTG-octylglucoside],0.863
20,NC(=O)c1ccc(Oc2ccc(C(N)=O)cc2)cc1,1.27
21,Cc1ccc(NC(=O)c2ccc(CN3CCN(C)CC3)cc2)cc1Nc1nc(-c2cccnc2)cs1 [Masitinib (AB1010)],0.851
22,COc1ccc2c(Oc3ccc4c(C(=O)Nc5ccccc5N)cccc4c3)ccnc2c1 [Chiauranib],0.819
23,CS(=O)(=O)N1CCN(Cc2cc3nc(-c4cccc5[nH]ncc45)nc(N4CCOCC4)c3s2)CC1 [Pictilisib (GDC-0941)],0.659
24,NCCNc1ccc(NCCN)c2c1C(=O)c1ccncc1C2=O [Pixantrone Maleate],1.15
25,O=c1c(O)c(-c2ccc(O)c(O)c2)oc2cc(O)c(O)c(O)c12 [Quercetagetin],0.792
26,Nc1ncn([C@@H]2O[C@H](CO)[C@@H](O)[C@H]2O)c(=O)n1 [5-Azacytidine],2.35
